Compound activity deposited in PubChem BioAssay by Broad Institute.
In the library only some 0.35% were active in any assay of this set; here they are far more common.
PDI turbidity – blocks human protein disulfide isomerase activity; P07237; PDI insulin aggregation turbidity, A650, 90 min; inhibition, % at 10 µM; actives 0.052% (n = 350,000);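 active = mean inhibition across replicates of 30% or more, whatever share of single replicates reach that level; inconclusive = mean inhibition below 30% while every single replicate reaches 30%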
ERp5 block – blocks human ERp5 reductase activity on insulin. Q15084. ERp5 insulin aggregation, absorbance 650 nm, 90 min. inhibition, % at 9.99 µM. actives 0.05% (n = 350,000). AID 651711;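 active = mean replicate inhibition above about 25%, with every replicate also reaching it, limit read from the data, passing the limit was not always enough; inconclusive = only one of those two criteria met; inactive = neither criterion met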
PvdQ acylase – blocks Pseudomonas aeruginosa PvdQ acylase activity; purified PvdQ acylase, fluorescence plate reader; inhibition, % at 10 µM; actives 0.063% (n = 340,000); AID 488965; in the data active = inhibition above about 30%, passing the limit was not always enough; inconclusive = no clear call, values can overlap the other calls
Rtt109 Vps75 – C. albicans Rtt109 histone acetyltransferase inhibition. purified Rtt109/Vps75, ThioGlo CoA-SH fluorescence, 4 h. inhibition, % at 34.9 µM. Q5AAJ8. actives 0.16% (n = 330,000);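 active = inhibition of at least 50% in every replicate; inconclusive = best replicate reaches 50% inhibition but some replicates fall short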
ERAP1 inh – ERAP1 (human) enzyme inhibition; AID 652197; recombinant ERAP1, Leu-AMC fluorescence, 60 min; Q9NZ08; inhibition, % at 10.7 µM; actives 0.15% (n = 340,000);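 active = mean replicate inhibition of at least 30%, or all replicates individually reaching that 30% level; inactive = mean below 30% and not every replicate reaching it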
Each line names hits and unclear results; the compound was inactive in the other large screens.

Cc1cc(Br)cc(Br)c1OCC(=O)NNC(=O)CCC(=O)NCc1ccccc1	ERp5 block 27.3
Cc1ccc(S(=O)(=O)N(CC(=O)N2CCCCCC2)c2ccccc2)cc1	none (no result: ERp5 block, ERAP1 inh)
Cc1cnc(NC2=NCCC2)s1	PDI turbidity 38.3
CCCCn1c(N)c(N(CCOC)C(=O)c2cnccn2)c(=O)[nH]c1=O	none
O=C(O)c1cccc(-n2sc3ccccc3c2=O)c1	Rtt109 Vps75 178.3, ERAP1 inh 90.3
O=C(Nc1ccc(N2CCOCC2)cc1)C1CC1	none (no result: ERp5 block, ERAP1 inh)
O=c1c2ccccc2sn1-c1ccccc1F	none (no result: PvdQ acylase, Rtt109 Vps75)
COc1cc(Cl)ccc1S(=O)(=O)n1nc(C)cc1C	none (no result: ERp5 block, ERAP1 inh)
COc1ccc(NC(=O)N(C)C[C@H]2Oc3ccc(NC(=O)CCN4CCOCC4)cc3CC(=O)N([C@@H](C)CO)C[C@@H]2C)cc1	none (no result: PDI turbidity, PvdQ acylase, Rtt109 Vps75)
CC(=O)N1[C@@H]2c3ccc(/C=C/c4ccccc4)c(=O)n3C[C@H]1[C@H](CO)[C@H]2C(=O)N(C)C	ERAP1 inh 90.7 (no result: PDI turbidity, PvdQ acylase, Rtt109 Vps75)
Cn1cccc2[nH]c(=O)nc1-2	ERAP1 inh 88.8
C[C@H]1CN([C@@H](C)CO)C(=O)c2cc(-c3cccc(C#N)c3)cnc2O[C@@H]1CN(C)Cc1cncnc1	ERp5 block 33.8 (no result: PDI turbidity, PvdQ acylase, Rtt109 Vps75)
Cc1ccc(C)c(S(=O)(=O)NC2CCSC2=O)c1 (centres undefined)	PvdQ acylase 79.0
Cc1ccc(S(=O)(=O)N(CC(=O)N2CCC(C)CC2)c2ccccc2)cc1	PvdQ acylase 37.2
CO[C@H]1CN(C)C(=O)c2ccc(NC(C)=O)cc2OC[C@@H](C)N(Cc2ccncc2)C[C@@H]1C	none (no result: PDI turbidity, PvdQ acylase, Rtt109 Vps75)
CC(Sc1nnc(-c2ccccc2F)n1C)C(=O)NC1CCCCC1 (centres undefined)	PvdQ acylase 30.3
CCc1cccc(NC(=O)C2CCCN(c3ncnc4c3nc3n4CCCCC3)C2)c1 (centres undefined)	Rtt109 Vps75 87.3
Cn1c2ccccc2c(=O)c2cc(NCCCN3CCOCC3)ccc21	ERAP1 inh 51.6
O=c1c2ccccc2oc2ccc(NCCCN3CCOCC3)cc12	none
COCC(=O)N1[C@@H]2Cn3c(ccc(/C=C/c4ccccc4)c3=O)[C@H]1[C@@H](C(=O)N1CCOCC1)[C@@H]2CO	ERAP1 inh 128.5 (no result: PDI turbidity, PvdQ acylase, Rtt109 Vps75)
CC(=O)N1[C@@H]2Cn3c(ccc(/C=C/c4ccccc4)c3=O)[C@H]1[C@@H](C(=O)N(C)C)[C@@H]2CO	none (no result: PDI turbidity, PvdQ acylase, Rtt109 Vps75)
CC=Cc1ccc2n(c1=O)C[C@@H]1[C@@H](CO)[C@H](C(=O)N(C)C)[C@H]2N1C(=O)c1ccccc1 (mixture of isomers)	none (no result: PDI turbidity, PvdQ acylase, Rtt109 Vps75)
O=C(C[C@@H]1CC[C@@H]2[C@H](COC[C@H](O)CN2C(=O)c2ccncc2)O1)NC1Cc2ccccc2C1	none (no result: PDI turbidity, PvdQ acylase, Rtt109 Vps75)
O=S(=O)(NCC1CC1)c1cc(Cl)cc(Cl)c1	none
C[C@H]1CN([C@@H](C)CO)C(=O)c2cc(/C=C/c3ccccc3)cnc2O[C@H]1CN(C)C(=O)C1CCOCC1	none (no result: PDI turbidity, PvdQ acylase, Rtt109 Vps75)
COc1ccc(NC(=O)Nc2cccc3c2O[C@@H](CN(C)S(=O)(=O)c2ccccc2)[C@H](C)CN([C@H](C)CO)C3=O)cc1	none (no result: PDI turbidity, PvdQ acylase, Rtt109 Vps75)
CCCCCCCCOC(=O)C[N+](C)(C)C/C=C(/C)Cl	none
CCC(=O)N1[C@@H]2c3ccc(/C=C/c4ccccc4)c(=O)n3C[C@H]1[C@H](CO)[C@H]2C(=O)N(C)C	ERAP1 inh 37.6 (no result: PDI turbidity, PvdQ acylase, Rtt109 Vps75)
O=C(NC1CCCC1)[C@@H]1[C@@H](CO)[C@@H]2Cn3c(cccc3=O)[C@@H]2N1CC1CCOCC1	none (no result: PDI turbidity, PvdQ acylase, Rtt109 Vps75)
O=C(Nc1ccncc1)C1CC(=O)N(c2ccccc2)C1 (centres undefined)	ERp5 block 28.0
CCCCn1c(N)c(N(CCOC)C(=O)c2cnc(C)cn2)c(=O)[nH]c1=O	ERAP1 inh 49.4
CCN1/C(=C/c2ccc3cc(C)cc(C)c3[n+]2CC)Sc2cc(C)ccc21	Rtt109 Vps75 81.7, ERAP1 inh 34.9
CCCCn1c(N)c(N(Cc2ccccc2OC)C(=O)c2cc(CC)c(C)s2)c(=O)[nH]c1=O	none
O=C(N/N=C/c1ccc(N2CCOCC2)cc1)C1CC1	PDI turbidity 37.9 (no result: Rtt109 Vps75)
COc1ccc(S(=O)(=O)N[C@H]2CC[C@H](CC(=O)N3CCN(c4ccccc4)CC3)O[C@@H]2CO)cc1	none (no result: PDI turbidity, PvdQ acylase, Rtt109 Vps75)
O=c1c2cc(C(F)(F)F)ccc2sn1-c1ccccc1	none (no result: PvdQ acylase, Rtt109 Vps75)
CNC[C@@H]1OCCCC[C@H](C)Oc2ccc(NC(=O)Nc3ccc4c(c3)OCO4)cc2C(=O)N([C@@H](C)CO)C[C@H]1C	none (no result: PDI turbidity, PvdQ acylase, Rtt109 Vps75)
C[C@H](CO)N1C[C@H](C)[C@H](CN(C)Cc2cncnc2)Oc2ncc(-c3cccc(C#N)c3)cc2C1=O	ERp5 block 52.3 (no result: PDI turbidity, PvdQ acylase, Rtt109 Vps75)
Cc1ccccc1-n1sc2cc(F)ccc2c1=O	Rtt109 Vps75 101.8
O=C(CCC(=O)NNC(=O)COc1ccc(Br)cc1Br)NCc1ccccc1	none
COc1cc(S(=O)(=O)n2nc(C)cc2C)c(OC)cc1Cl	Rtt109 Vps75 64.6
COC(=O)c1ccc(NC(=S)N2CCCC2)cc1	PvdQ acylase 41.6
Cc1ccccc1S(=O)(=O)N1CC(=O)N2[C@H](CO)[C@@H](c3ccc(C#CCC(C)C)cc3)[C@H]2C1	none (no result: PDI turbidity, PvdQ acylase, Rtt109 Vps75)
C[C@@H]1CCCCO[C@H](CN(C)Cc2ccc(Cl)c(Cl)c2)[C@@H](C)CN([C@@H](C)CO)C(=O)c2cc(NC(=O)C3CCCCC3)ccc2O1	none (no result: PDI turbidity, PvdQ acylase, Rtt109 Vps75)
Cc1cc(S(=O)(=O)NCC2CC2)c(Cl)cc1Cl	PvdQ acylase 106.9
O=c1c2ccccc2sn1-c1ccccc1	none (no result: ERp5 block, ERAP1 inh)
Cc1cc(C=O)c(C)n1-c1ccc(Cl)c(C(=O)O)c1	ERAP1 inh 31.7
CCCCn1c(N)c(N(Cc2ccccc2OC)C(=O)c2sccc2C)c(=O)[nH]c1=O	Rtt109 Vps75 50.4
C[C@@H]1CN([C@H](C)CO)C(=O)c2cc(-c3cccc(C#N)c3)cnc2O[C@H]1CN(C)Cc1cccnc1	none (no result: PDI turbidity, PvdQ acylase, Rtt109 Vps75)
CCCCCCCCCCOC(=O)C[N+](C)(C)C/C=C(/C)Cl	ERAP1 inh 35.5
CN1CCN(C2=C(Cl)C(=O)c3ccccc3C2=O)CC1	PDI turbidity 40.8
Cn1c(SCC(=O)NC2CCCCC2)nnc1-c1ccccc1F	none
O=C(Nc1cccnc1)C1CCCN(c2ncnc3c2nc2n3CCCCC2)C1 (centres undefined)	none
O=C(CC(Nc1ccccc1Cl)C(=O)O)c1ccccc1 (centres undefined)	none
O=c1c2cc(F)ccc2sn1-c1ccccc1	Rtt109 Vps75 132.3
C[C@H]1CN([C@@H](C)CO)C(=O)c2ccccc2-c2ccccc2CO[C@H]1CN(C)S(=O)(=O)c1ccc(Cl)cc1	none (no result: PDI turbidity, PvdQ acylase, Rtt109 Vps75)
Cc1c(Cl)cccc1NC(CC(=O)c1ccccc1)C(=O)O (centres undefined)	Rtt109 Vps75 70.0 (no result: ERp5 block, ERAP1 inh)
C[C@@H]1CN([C@@H](C)CO)C(=O)c2cc(-c3cccc(C#N)c3)cnc2O[C@@H]1CN(C)Cc1cncnc1	none (no result: PDI turbidity, PvdQ acylase, Rtt109 Vps75)
CN1C(=O)NC(c2ccccc2)C2=C1CN(c1cccc(C(F)(F)F)c1)C2=O (centres undefined)	PDI turbidity 30.6, Rtt109 Vps75 inconclusive (no result: ERp5 block, ERAP1 inh)
CC[N+](C)(CC)CC(=O)OCC1C(C)C=C(C)CC1C (centres undefined)	ERAP1 inh 105.8
Cc1ccccc1N1CC2=C(C1=O)C(c1ccccc1)NC(=O)N2C (centres undefined)	none
